Screening results: PubChem, National Center for Advancing Translational Sciences (NCATS)
PI5P4Ka inh: PI5P4K alpha (human) kinase inhibition | P48426 | PI5P4Kalpha enzyme, ADP-Glo luminescence, 60 min; stronger effect = lower value | max response, % | 1.2% of 330,000 active | AID 652105; active = max response of -50% or lower; inconclusive = between -30% and -50%; inactive = -30% or higher; also: value at the top dose of about 77 µM; % is scaled to controls: 0 for no effect and ±100 for the full control effect
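Quantitative HTS of the MLSMR library against PI5P4Kalpha with substrate. ATP added last at 5 microM final; room temperature, 60 minutes. Remaining ATP depleted, ADP converted and read as luminescence.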
HP1b chromo inh: HP1-beta chromodomain-methylated histone interaction inhibition. AlphaScreen HP1-beta / biotin-H3K9me3 peptide binding. AID 540317. 0.56% of 390,000 active. Potency, µM (titrated, usually from 114 µM), inactives show at the top dose activity change, negative = inhibition, actives largely listed as inhibitors. P83916; also: potency is read from the fitted curve at half-maximal effect; nearly all actives have a fitted effect of over 70% in size
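HP1-beta protein (50 nM final) preincubated 30 min at room temperature with biotinylated H3(1-18)K9me3 peptide (50 nM) in PBS pH 7.4, 0.01% Tween-20, then compound added for 30 min. AlphaScreen streptavidin donor/nickel chelate acceptor beads (10 ug/mL final), 30 min dark, luminescence read.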
BAZ2B block: BAZ2B (human) inhibition. AlphaScreen BAZ2B-H3K14Ac peptide displacement. 4.4% of 360,000 active. Q9UIF8. Potency, µM (top dose mostly 114 µM), without a hit: at the top dose activity change, negative = inhibition, actives largely listed as inhibitors; also: potency is read from the fitted curve at half-maximal effect; % is scaled to controls: 0 for no effect and ±100 for the full control effect; nearly all actives have a fitted effect of over 60% in size
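In this displacement format the biotinylated H3(5-23) peptide acetylated at Lys14 serves as ligand at 50 nM, with BAZ2B at 50 nM in PBS pH 7.4 containing 0.01% Tween-20. Donor and acceptor beads are 10 ug/mL final.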
JMJD2A Tudor inh: blocks the human JMJD2A Tudor domain; Potency, µM (top dose mostly 114 µM), inactives show at the highest dose activity change, negative = inhibition, actives largely listed as inhibitors; AlphaScreen JMJD2A-Tudor / H3K4me3 peptide binding; AID 504339; 4.4% of 390,000 active; also: potency is read from the fitted curve at half-maximal effect; % is scaled to controls: 0 for no effect and ±100 for the full control effect; nearly all actives have a fitted effect of over 50% in size
KDM4E inh: inhibitors of human JMJD2E histone demethylase; Potency, µM (doses to about 57.1 µM), without a hit: at the highest dose activity change, negative = inhibition, usual class: inhibitors; 1.6% of 230,000 active; AID 2147; B2RXH2; JMJD2E catalytic domain, FDH-coupled NADH fluorescence (FDH is formaldehyde dehydrogenase); active = well fitted inhibition curve with a large enough effect, not every such curve was filed as active; inconclusive = small, poorly fitted or top-dose-only effect, or another doubt; inactive = no such curve, though single readings can be large or run the other way;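 also: potency is read from the fitted curve at half-maximal effect; 0% = wells with enzyme and -100% = buffer wells without enzyme; nearly all actives have a fitted effect of over 50% in size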
L3MBTL1 block: inhibitors of human L3MBTL1; AlphaScreen L3MBTL1–H3K9me1 peptide binding; 0.66% of 230,000 active; Potency, µM (highest dose often 57.1 µM), inactives show top-dose activity, negative = inhibition, actives largely listed as inhibitors; also: potency is read from the fitted curve at half-maximal effect; % is scaled to controls: 0 for no effect and ±100 for the full control effect; nearly all actives have a fitted effect of over 60% in size
Target sequence (Q9Y468 whole entry, looked up): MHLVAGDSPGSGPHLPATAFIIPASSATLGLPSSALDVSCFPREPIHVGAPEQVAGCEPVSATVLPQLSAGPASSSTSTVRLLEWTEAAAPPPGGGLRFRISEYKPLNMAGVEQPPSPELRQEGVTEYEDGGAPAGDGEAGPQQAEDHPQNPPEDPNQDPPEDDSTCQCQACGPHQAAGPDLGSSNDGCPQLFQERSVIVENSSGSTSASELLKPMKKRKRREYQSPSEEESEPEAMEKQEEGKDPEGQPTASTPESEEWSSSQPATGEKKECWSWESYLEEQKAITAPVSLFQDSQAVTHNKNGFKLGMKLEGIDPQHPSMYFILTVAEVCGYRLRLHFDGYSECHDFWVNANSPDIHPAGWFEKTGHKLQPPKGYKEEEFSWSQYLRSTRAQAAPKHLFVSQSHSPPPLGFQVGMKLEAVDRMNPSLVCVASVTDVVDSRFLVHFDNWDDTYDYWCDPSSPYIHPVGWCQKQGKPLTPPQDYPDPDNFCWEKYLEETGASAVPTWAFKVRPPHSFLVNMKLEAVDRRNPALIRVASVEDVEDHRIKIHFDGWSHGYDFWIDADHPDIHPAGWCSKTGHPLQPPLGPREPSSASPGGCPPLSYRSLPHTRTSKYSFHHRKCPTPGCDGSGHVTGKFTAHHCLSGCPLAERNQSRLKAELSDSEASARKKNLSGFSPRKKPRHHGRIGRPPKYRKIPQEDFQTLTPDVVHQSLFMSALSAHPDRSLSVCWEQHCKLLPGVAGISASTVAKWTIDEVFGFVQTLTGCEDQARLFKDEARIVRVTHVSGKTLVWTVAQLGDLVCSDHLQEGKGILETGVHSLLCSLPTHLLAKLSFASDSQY
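AlphaScreen assay: L3MBTL1 (50 nM final) was preincubated 30 min at room temperature with biotinylated H3(1-15)K9me1 peptide (75 nM final), then 30 min with library compounds; streptavidin donor and nickel chelate acceptor beads (10 ug/mL final) added, 30 min dark.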
An asterisk follows results filed as active; [ ] = another dose, or the depositor's remark. An excerpt weighted towards active compounds, which were near 5.7% of everything screened. Unless noted, calls follow the shape of the dose curve; as a rule, active = well fitted inhibition curve with a large enough effect; inconclusive = small, poorly fitted or top-dose-only effect; inactive = no such curve, though single readings can be large or run the other way.

`COc1cccc(NC(=S)/C(=C(\[O-])c2ccc(OC(F)F)cc2)[n+]2ccccc2)c1` gave PI5P4Ka inh 1, HP1b chromo inh 4%, BAZ2B block -31%, JMJD2A Tudor inh -30%, KDM4E inh -6% and L3MBTL1 block -8%.
COc1cc(CNCc2cc(OC)c(OC)c(OC)c2)cc(OC)c1 was read as PI5P4Ka inh -1, HP1b chromo inh inconclusive, BAZ2B block inconclusive, JMJD2A Tudor inh 20µM* and L3MBTL1 block 9%.
CCOC(=O)c1ccc(N2C(=O)C=CC2=O)cc1 was read as PI5P4Ka inh inconclusive, HP1b chromo inh 20µM*, BAZ2B block inconclusive, JMJD2A Tudor inh 22µM* and KDM4E inh 2%.
CCCCNC(=S)NCCN1CCCCC1 was read as PI5P4Ka inh -2, HP1b chromo inh inconclusive, BAZ2B block 4%, JMJD2A Tudor inh 1.6µM*, KDM4E inh -6% and L3MBTL1 block 1%.
For CCc1ccc(-n2nnc(-c3nc(-c4cccs4)no3)c2N)cc1 the results were HP1b chromo inh 30%, BAZ2B block -1% and JMJD2A Tudor inh -1%.
For COc1ccccc1/C=C1\NC(=S)N(CC2CCCO2)C1=O (stereo unspecified) the results were HP1b chromo inh -4%, BAZ2B block -38%, JMJD2A Tudor inh -24% and KDM4E inh 3%.
For COc1ccc(N2CSC3=C(C#N)C(c4cc(OC)c(OC)cc4OC)CC(=O)N3C2)c(OC)c1 (stereo unspecified) the results were PI5P4Ka inh inconclusive, HP1b chromo inh 20µM*, BAZ2B block 45µM*, JMJD2A Tudor inh 20µM* and KDM4E inh -14%.
CCc1cccc(NC(=O)Cn2nc(-c3cc(C)ccc3C)ccc2=O)c1 was read as HP1b chromo inh 10%, BAZ2B block -13% and JMJD2A Tudor inh inconclusive.
`CCOC(=O)c1c(C)[nH]c(C(=O)OCC(=O)N2CCN(S(=O)(=O)c3ccccc3)CC2)c1C` gave PI5P4Ka inh -1, HP1b chromo inh 6%, BAZ2B block 0%, JMJD2A Tudor inh -15% and KDM4E inh -1%.
`Nc1[nH]n(-c2ccccc2)c(=O)c1N=Nc1ccccc1[N+](=O)[O-]` gave HP1b chromo inh 0%, BAZ2B block -25%, JMJD2A Tudor inh -21% and KDM4E inh 1%.
`O=C(Nc1n[nH]c(=S)s1)c1ccc2ccccc2c1` gave PI5P4Ka inh -55*, HP1b chromo inh 15%, BAZ2B block -27% and JMJD2A Tudor inh -15%.
Cc1ccc(CNC(=O)c2sc3nc4n(c(=O)c3c2C)CCCCC4)cc1 was read as HP1b chromo inh 48%, BAZ2B block -33% and JMJD2A Tudor inh -14%.
S=c1[nH]nc(CCc2ccccc2)n1-c1ccccc1 was read as PI5P4Ka inh -9, HP1b chromo inh 6%, BAZ2B block 2%, JMJD2A Tudor inh 11µM*, KDM4E inh -21% and L3MBTL1 block 1%.
`COC(=O)CCCC1=CC2=CC(=O)C(C)(OC(=O)c3cccs3)C(=O)C2=CO1` (stereo unspecified) gave KDM4E inh 7%.
O=C(Nc1ccc(N2CCOCC2)c(C(=O)O)c1)c1ccc(Br)cc1 was read as HP1b chromo inh 33%, BAZ2B block inconclusive and JMJD2A Tudor inh 71µM*.
Screening O=C(COc1coc(CN2CCc3ccccc3C2)cc1=O)N1CCOCC1 returned PI5P4Ka inh 0, HP1b chromo inh 38%, BAZ2B block 0%, JMJD2A Tudor inh -4% and L3MBTL1 block -11%.
COc1cnc(-c2ccccc2)nc1Oc1ccccc1C was read as PI5P4Ka inh 18, HP1b chromo inh 111%, BAZ2B block 47%, JMJD2A Tudor inh 103%, KDM4E inh 5% and L3MBTL1 block 18%.
`Cc1ccc(-n2c(=O)c3c(C)c(C)sc3n(CC(=O)NCc3ccccc3)c2=O)cc1C` gave HP1b chromo inh 29%, BAZ2B block -18% and JMJD2A Tudor inh -2%.
`COc1ccc(C2=C(N3CCN(c4cccc(C)c4C)CC3)c3ccccc3C2=O)cc1` gave HP1b chromo inh inconclusive, BAZ2B block 2.2µM* and JMJD2A Tudor inh 5µM*.
For Cc1cc(C)nc(SCc2ccc(C(=O)N/N=C/c3cccc(O)c3O)cc2)n1 the results were PI5P4Ka inh inconclusive, HP1b chromo inh 10%, BAZ2B block -25%, JMJD2A Tudor inh -25%, KDM4E inh 3.2µM* and L3MBTL1 block -12%.
CN(C)C(=O)c1cccc(-c2cnc3c(NC=O)cc(-c4ccccc4Cl)cn23)c1 was read as PI5P4Ka inh -65*.
`Cc1ccc(CSC2=Nc3ccccc3C3=NC(CC(=O)NCc4ccco4)C(=O)N23)cc1` (stereo unspecified) gave PI5P4Ka inh inconclusive, HP1b chromo inh 9%, BAZ2B block 50µM*, JMJD2A Tudor inh inconclusive, KDM4E inh inconclusive and L3MBTL1 block inconclusive.
`CCCc1ccc(C(=O)O/N=C(\N)c2ccccn2)cc1` gave PI5P4Ka inh -65*, HP1b chromo inh 24%, BAZ2B block 4%, JMJD2A Tudor inh -7% and L3MBTL1 block 0%.
Screening Cc1ccc(CCNC(=O)c2c[nH]c3ccc(S(=O)(=O)Nc4cccc(C(F)(F)F)c4)cc3c2=O)cc1 returned HP1b chromo inh 29%, BAZ2B block -7% and JMJD2A Tudor inh -29%.
`NC(=O)C1CCN(S(=O)(=O)c2cc3c(cc2Cl)NC(=O)CO3)CC1` gave HP1b chromo inh inconclusive, BAZ2B block 2% and JMJD2A Tudor inh -8%.
Screening CCC(=O)Nc1nnc(S(=O)(=O)N2c3ccccc3CC2C)s1 (stereo unspecified) returned PI5P4Ka inh -2, HP1b chromo inh 31%, BAZ2B block 2%, JMJD2A Tudor inh 1% and L3MBTL1 block 1%.
For Cc1cccc(NC(=O)C2CCN(S(=O)(=O)c3ccc4c(c3)CCCC(=O)N4)CC2)c1 the results were HP1b chromo inh 27%, BAZ2B block 7%[57.1 µM] and JMJD2A Tudor inh -4%.
For COc1ccc(Br)cc1CN1CCCCCC1 the results were PI5P4Ka inh 0, HP1b chromo inh -24%, BAZ2B block inconclusive, JMJD2A Tudor inh 22µM* and L3MBTL1 block -3%.
